Design in all cases: scale not given: direction of the effect not stated beside the values
The target in assay [1] is Protein translocase subunit SecA (Escherichia coli (strain K12)) (UniProt P10408). Kind of assay: Assay to Identify E. coli SecA ATPase Inhibitors. The assay is classed as functional. The following applies: 30 µM.
Assay [2] deals with T1, Ubiquitin-activating enzyme e1, putative (Leishmania donovani (strain BPK282A1)) (UniProt E9BSI1).
T1 sequence (whole entry): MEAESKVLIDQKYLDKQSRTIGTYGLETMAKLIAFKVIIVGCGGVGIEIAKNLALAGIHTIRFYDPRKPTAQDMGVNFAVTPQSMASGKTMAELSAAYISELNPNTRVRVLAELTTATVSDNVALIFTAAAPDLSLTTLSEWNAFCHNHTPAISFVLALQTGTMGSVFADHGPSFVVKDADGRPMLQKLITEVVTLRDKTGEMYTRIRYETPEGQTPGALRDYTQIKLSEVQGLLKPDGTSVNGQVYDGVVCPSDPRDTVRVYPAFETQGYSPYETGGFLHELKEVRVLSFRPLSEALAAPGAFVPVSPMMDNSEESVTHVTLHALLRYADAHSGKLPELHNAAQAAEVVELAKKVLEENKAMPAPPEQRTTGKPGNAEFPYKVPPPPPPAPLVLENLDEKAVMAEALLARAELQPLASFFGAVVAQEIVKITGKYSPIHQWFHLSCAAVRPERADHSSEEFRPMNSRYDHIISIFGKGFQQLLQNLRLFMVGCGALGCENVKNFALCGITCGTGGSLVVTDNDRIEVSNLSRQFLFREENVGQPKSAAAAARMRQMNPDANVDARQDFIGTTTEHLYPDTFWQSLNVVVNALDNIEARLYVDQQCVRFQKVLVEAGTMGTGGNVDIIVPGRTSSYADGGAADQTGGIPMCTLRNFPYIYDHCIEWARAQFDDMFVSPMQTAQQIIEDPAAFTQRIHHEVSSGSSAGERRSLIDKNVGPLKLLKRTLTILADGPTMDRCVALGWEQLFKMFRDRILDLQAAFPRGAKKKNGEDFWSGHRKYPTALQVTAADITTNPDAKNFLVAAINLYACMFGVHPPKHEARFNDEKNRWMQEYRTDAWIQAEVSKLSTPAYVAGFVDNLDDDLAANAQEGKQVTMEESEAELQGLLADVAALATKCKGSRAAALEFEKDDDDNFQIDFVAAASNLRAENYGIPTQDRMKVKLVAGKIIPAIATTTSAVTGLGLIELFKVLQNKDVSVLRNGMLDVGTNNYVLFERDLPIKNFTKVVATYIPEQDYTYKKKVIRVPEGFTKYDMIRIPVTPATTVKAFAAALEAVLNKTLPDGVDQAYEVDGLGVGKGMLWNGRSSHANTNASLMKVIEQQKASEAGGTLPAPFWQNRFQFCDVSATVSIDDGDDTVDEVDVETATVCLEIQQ
Put plainly: Leishmania donovani Ubiquitin Activating Enzyme (LdE1). Format: functional. The following applies: 30 µM.

For assay [3], the target named is AMP-activated protein kinase, AMPK (Homo sapiens) (UniProt P54646+O43741+P54619+Q9UGJ0+Q9Y478+Q13131+Q9UGI9). Kind of assay: AMP-dependent Kinase enzyme assay. An in vitro enzyme assay that detects ADP turnover that is directly proportional to AMPK activity. This uses naive AMPK that is activated during the assay with MK-8722. Format: functional. The settings on record: 30 µM.

For assay [4], the target named is Sialic acid-binding Ig-like lectin 9 (Homo sapiens) (UniProt Q9Y336). Put plainly: Hs-Siglec9 ALPHAscreen SOP 20170721. The following applies: 10 µM. (Alpha assays give light when donor and acceptor beads are brought close together.)
Chain of Sialic acid-binding Ig-like lectin 9 (Homo sapiens) (Q9Y336 whole entry): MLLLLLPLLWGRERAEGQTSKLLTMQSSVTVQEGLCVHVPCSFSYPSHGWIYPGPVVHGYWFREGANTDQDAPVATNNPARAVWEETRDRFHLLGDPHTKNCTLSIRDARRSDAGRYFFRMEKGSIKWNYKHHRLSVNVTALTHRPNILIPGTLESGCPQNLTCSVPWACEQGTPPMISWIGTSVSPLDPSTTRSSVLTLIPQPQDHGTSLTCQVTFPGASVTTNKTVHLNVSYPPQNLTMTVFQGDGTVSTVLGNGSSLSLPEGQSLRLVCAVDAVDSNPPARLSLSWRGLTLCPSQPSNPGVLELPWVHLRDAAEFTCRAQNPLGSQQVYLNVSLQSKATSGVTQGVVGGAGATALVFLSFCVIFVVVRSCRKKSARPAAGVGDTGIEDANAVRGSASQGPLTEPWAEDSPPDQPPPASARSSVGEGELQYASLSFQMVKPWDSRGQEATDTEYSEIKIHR
Assay [5] concerns Trypanosoma cruzi. Put plainly: Trypanosoma cruzi phosphomannomutase and mannose-1-phosphate guanylyltransferase assay. The assay is classed as functional. The following applies: 10 µM.
For assay [6], the target named is T2, Arginase-2, mitochondrial (Homo sapiens) (UniProt P78540).
T2 sequence (whole entry): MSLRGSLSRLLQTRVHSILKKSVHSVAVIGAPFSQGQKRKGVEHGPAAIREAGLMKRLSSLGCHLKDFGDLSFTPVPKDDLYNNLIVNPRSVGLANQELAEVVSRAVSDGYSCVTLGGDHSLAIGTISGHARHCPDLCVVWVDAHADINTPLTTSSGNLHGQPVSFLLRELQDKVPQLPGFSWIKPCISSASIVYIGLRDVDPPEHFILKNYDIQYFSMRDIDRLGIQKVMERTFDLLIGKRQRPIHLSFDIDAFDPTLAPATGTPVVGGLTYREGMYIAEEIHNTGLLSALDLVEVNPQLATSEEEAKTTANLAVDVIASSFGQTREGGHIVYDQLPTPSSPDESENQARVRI
Put plainly: in vitro enzyme assay to detect the production of urea directly proportional to the activity of Arginase II. Note: in the data most compounds retested in dose-response had high values. The assay is classed as functional. The settings on record: 33.3 µM.

Assay [7] deals with T3, Proteasome subunit beta (Trypanosoma cruzi) (UniProt O96673).
T3 sequence (whole entry): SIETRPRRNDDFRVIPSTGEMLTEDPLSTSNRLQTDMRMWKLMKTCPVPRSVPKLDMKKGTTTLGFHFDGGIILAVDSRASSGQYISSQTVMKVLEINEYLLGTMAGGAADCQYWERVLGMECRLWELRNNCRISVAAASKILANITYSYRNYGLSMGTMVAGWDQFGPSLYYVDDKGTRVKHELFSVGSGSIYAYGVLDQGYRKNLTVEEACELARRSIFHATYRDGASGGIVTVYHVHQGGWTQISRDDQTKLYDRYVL
Kind of assay: Trypanosoma cruzi proteasome chymotrypsin-like activity (TcProtChymo) assay. Note: in the data most compounds retested in dose-response had high values. The assay is classed as functional. The following applies: 9.37 µM.

The species entered for assay [8] is Homo sapiens. Kind of assay: To identify inhibition of the IFN signalling (Jak-Stat) pathway via expression of an eGFP reporter gene under the control of an IFN-stimulated response element (ISRE) containing MxA promoter. The assay is classed as functional. The settings on record: 30 µM. For orientation: A reporter such as luciferase makes a cellular process visible.

The target in assay [9] is T4, Tyrosyl-tRNA synthetase, putative (Trypanosoma cruzi (strain CL Brener)) (UniProt Q4DSP6).
T4 sequence (whole entry): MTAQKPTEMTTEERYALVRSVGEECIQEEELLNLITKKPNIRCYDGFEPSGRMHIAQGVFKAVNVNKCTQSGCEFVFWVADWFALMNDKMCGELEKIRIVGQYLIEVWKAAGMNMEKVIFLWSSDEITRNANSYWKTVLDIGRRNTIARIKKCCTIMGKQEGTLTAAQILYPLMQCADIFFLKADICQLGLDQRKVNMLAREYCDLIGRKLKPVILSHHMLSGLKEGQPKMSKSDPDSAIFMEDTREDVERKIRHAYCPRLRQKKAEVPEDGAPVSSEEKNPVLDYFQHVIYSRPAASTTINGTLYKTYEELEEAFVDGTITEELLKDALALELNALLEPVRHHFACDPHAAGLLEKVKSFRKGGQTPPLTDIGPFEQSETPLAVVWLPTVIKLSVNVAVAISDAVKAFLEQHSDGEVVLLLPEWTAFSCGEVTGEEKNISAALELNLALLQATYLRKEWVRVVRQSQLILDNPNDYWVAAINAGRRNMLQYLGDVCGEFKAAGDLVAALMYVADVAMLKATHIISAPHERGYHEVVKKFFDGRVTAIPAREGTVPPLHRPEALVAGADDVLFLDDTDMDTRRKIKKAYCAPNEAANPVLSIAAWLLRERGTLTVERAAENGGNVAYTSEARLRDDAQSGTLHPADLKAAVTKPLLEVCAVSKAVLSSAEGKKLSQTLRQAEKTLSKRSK
Put plainly: Trypanosoma cruzi tyrosyl tRNA synthetase (TcYRS) _High Tyrosine SOP. Note: in the data most compounds retested in dose-response had high values. The assay is classed as functional. The settings on record: 30 µM.

The target in assay [10] is T4, Tyrosyl-tRNA synthetase, putative (Trypanosoma cruzi (strain CL Brener)). Put plainly: Trypanosoma cruzi tyrosyl tRNA synthetase (TcYRS) SOP. Format: functional. The settings on record: 30 µM.
Assay [11] concerns the target Chromo domain-containing protein 1 (Saccharomyces cerevisiae (strain ATCC 204508 / S288c) (Baker's yeast)) (UniProt P32657). Put plainly: ScCHD-1 Enzyme Inhibition Assay. Note: in the data most compounds retested in dose-response had high values. Format: functional. The settings on record: 30 µM.

For some of these results: Measured potencies and affinities stand elsewhere.

Chain of Protein translocase subunit SecA (Escherichia coli (strain K12)) (P10408 whole entry): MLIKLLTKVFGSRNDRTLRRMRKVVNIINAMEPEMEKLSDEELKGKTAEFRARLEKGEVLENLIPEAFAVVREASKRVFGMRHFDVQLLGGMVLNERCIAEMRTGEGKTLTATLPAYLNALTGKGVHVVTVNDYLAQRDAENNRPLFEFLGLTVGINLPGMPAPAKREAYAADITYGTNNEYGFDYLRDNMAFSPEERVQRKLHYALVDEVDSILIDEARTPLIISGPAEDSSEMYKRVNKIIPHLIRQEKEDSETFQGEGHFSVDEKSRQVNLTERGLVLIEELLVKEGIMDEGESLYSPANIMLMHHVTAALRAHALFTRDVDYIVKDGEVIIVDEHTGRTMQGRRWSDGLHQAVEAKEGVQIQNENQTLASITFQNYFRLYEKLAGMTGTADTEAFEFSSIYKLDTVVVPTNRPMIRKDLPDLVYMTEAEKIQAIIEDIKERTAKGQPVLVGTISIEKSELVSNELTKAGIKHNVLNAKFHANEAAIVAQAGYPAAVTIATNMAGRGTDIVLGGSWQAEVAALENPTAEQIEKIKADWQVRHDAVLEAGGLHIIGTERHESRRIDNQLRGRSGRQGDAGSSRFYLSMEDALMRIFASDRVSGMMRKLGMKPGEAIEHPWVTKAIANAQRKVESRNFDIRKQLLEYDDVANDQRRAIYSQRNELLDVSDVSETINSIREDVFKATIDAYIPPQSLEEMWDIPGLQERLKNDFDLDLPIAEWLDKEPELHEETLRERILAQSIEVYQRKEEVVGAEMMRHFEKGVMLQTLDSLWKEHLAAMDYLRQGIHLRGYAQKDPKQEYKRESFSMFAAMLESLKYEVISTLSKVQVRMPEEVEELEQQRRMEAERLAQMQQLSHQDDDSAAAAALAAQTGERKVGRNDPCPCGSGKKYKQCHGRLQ
Chain of Chromo domain-containing protein 1 (Saccharomyces cerevisiae (strain ATCC 204508 / S288c) (Baker's yeast)) (P32657 whole entry, the tested form may be a part): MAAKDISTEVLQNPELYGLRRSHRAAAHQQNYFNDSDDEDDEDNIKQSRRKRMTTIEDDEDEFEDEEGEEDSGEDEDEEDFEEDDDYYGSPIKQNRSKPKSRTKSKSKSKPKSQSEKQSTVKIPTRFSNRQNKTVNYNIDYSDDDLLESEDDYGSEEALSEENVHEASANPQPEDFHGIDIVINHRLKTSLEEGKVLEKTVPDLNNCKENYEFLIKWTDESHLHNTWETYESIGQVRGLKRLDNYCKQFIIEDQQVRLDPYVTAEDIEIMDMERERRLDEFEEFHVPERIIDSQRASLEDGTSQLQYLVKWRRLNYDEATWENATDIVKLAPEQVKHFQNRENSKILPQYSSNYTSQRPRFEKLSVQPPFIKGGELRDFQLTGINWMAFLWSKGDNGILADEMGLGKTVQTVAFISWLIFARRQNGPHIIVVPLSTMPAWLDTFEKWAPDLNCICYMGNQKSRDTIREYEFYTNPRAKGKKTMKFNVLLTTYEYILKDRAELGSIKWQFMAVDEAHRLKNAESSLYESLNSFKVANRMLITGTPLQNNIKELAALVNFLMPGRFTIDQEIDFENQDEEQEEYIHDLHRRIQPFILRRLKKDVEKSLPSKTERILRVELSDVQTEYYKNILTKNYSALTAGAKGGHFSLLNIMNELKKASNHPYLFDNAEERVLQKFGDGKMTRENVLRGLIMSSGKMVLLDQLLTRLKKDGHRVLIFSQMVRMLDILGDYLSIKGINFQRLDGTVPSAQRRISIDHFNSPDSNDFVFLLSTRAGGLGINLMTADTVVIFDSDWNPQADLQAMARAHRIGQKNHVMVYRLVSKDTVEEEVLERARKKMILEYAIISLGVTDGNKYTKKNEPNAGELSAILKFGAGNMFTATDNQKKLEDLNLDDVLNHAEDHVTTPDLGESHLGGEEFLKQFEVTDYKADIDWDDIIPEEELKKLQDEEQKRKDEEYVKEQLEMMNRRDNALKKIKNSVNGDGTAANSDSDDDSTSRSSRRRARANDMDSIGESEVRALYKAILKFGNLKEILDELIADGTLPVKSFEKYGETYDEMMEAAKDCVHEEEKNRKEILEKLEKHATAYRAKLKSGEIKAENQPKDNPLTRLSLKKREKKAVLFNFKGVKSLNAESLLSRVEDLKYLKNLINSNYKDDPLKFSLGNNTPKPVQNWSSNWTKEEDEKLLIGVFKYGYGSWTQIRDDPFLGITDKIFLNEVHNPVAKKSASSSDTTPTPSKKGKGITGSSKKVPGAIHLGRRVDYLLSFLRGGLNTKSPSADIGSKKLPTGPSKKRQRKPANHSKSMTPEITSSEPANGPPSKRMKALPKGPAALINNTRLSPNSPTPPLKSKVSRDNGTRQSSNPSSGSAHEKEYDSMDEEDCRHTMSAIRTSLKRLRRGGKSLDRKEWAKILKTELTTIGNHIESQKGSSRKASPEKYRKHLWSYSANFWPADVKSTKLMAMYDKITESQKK

Regarding `O=C([C@H]1C[C@@H]2CCN(C3CCOCC3)C[C@@H]2O1)N1CCOCC1`, the Percent Effect in assay [1] is 4.05%; in [2] it was 5.33%; in assay [3], -5.76%; in assay [4], 14.3%; in assay [5], -3.48%; in [6], -54.7%. In addition, the Percent Effect in [7] is 16.8%; in assay [8] it was -8.99%; in [9] it was 7.29%; in assay [10], 12.5%; in [11] it was -5.71%.
On to `NC(=O)c1nnn(-c2ccc(Br)cc2)n1`, for which the Percent Effect was -5.42% in [1]; 18.2% in assay [2]; -6.83% in assay [3]; -10.8% in assay [4]; 7.59% in assay [5]; 3.23% in [6]. Further, the Percent Effect in [7] is 11.5%; in [8] it was 17.2%; in assay [9] it was 5.29%; in assay [10], 6.41%; in assay [11], -9.19%.
Regarding `CN(C)CC1CN(CCOc2cccc(C#N)c2)CCO1` (stereo unspecified), the Percent Effect was -2.7% in assay [1]; -5.26% in [2]; -2.16% in assay [3]; -5.38% in assay [4]; -4.95% in assay [5]; 5.75% in assay [6]. In addition, the Percent Effect in assay [7] was -8.71%; in assay [8] it was -3.58%; in [9] it was 1.48%; in assay [10], 3.7%; in assay [11], 4.04%.
Consider `CN(CCOc1cccc(CNC(=O)C2CC2)c1)C1CCOCC1`, for which the Percent Effect in assay [1] is -3.16%; in assay [2], 0%; in assay [3] it was 2.77%; in assay [4] it was -1.13%; in [5] it was 4.44%; in [6], 3.33%. Besides, the Percent Effect is -3.45% in assay [7]; -3.27% in assay [8]; -0.529% in assay [9]; 2.44% in assay [10]; 0.329% in assay [11].
With `O=C(NCc1cncc2c1CCN(Cc1cccs1)C2)C1CC1`, the Percent Effect in assay [1] is 1.73%; in assay [2], 8%; in [3], 3.65%; in [4] it was -13.1%; in assay [5] it was -9.65%; in [6], 9.56%. Further, the Percent Effect in assay [7] was determined as 21.2%; in assay [8], 5.35%; in assay [9], 5.32%; in assay [10], 6.41%; in assay [11], 0.102%.
Turning to `CN1CCN(CCCNC(=O)c2cc(Cl)c3c(c2)OCO3)CC1`, the Percent Effect is 0.405% in [1]; 9.72% in assay [2]; -11.6% in assay [3]; 9.36% in assay [4]; 3.6% in assay [5]; 10.6% in assay [6]. In addition, the Percent Effect in assay [7] was 27%; in [8] it was -22.6%; in assay [9], 3.16%; in assay [10], 15.4%; in assay [11], -2.83%.
In the case of `O=C(Cc1ccc2c(c1)OCCO2)NC1CCCC1`, the Percent Effect is -5.5% in [1]; 18.2% in [2]; 2.67% in assay [3]; -8.79% in assay [4]; -11.2% in [5]; -2.85% in assay [6]. In addition, the Percent Effect in [7] is 5.74%; in assay [8] it was 32.2%; in [9], 1.94%; in assay [10], 7.32%; in [11], -5.69%.
For the molecule `Cc1ccc(C(=O)N2CCSCC2)cc1NC(=O)Cn1cncn1`, the Percent Effect in assay [1] is -4.05%; in [2], 16.4%; in assay [3], -5.58%; in assay [4], 10.2%; in assay [5] it was 7.74%; in assay [6], -7.98%. Besides, the Percent Effect was 17.6% in assay [7]; -4.75% in [8]; 6.25% in [9]; 18.5% in [10]; -7.01% in assay [11].
With `CN(C)C(=O)[C@@H]1CCO[C@@H]2CCN(CCc3ccccc3)C[C@@H]21`, the Percent Effect in assay [1] was -1.12%; in [2], 10.8%; in [3], -3.68%; in [4] it was 0.659%; in assay [5], 2.15%; in [6], 38.8%. The Percent Effect in assay [7] was 9.21%; in assay [8] it was 0.342%; in assay [9], -4.95%; in [10], 15.8%; in [11], -6.78%.
`CC(CN1CCOCC1)NCc1nncn1C1CCCCC1` (stereo unspecified): the Percent Effect was -2.55% in [1]; 1.39% in [2]; -4.5% in assay [3]; -12% in assay [4]; -5.54% in assay [5]; 3.09% in [6]. For the same molecule, the Percent Effect in [7] was 9.65%; in assay [8], -2.46%; in [9], 6.32%; in assay [10] it was 5.13%; in [11], -1.99%.
For the molecule `Cc1cccnc1NC(=O)NC(C)Cn1cccn1` (stereo unspecified), the Percent Effect in [1] is -8.41%; in [2], 10.4%; in assay [3] it was 7.9%; in [4] it was 3.8%; in assay [5], -5.62%; in assay [6], 1.78%. Besides, the Percent Effect was 0.845% in assay [7]; 23.3% in assay [8]; 3.88% in assay [9]; 2.44% in assay [10]; -4.43% in [11].

The record behind these values is ChEMBL document CHEMBL3988442, “University of Dundee, Small-Polar-MMV Screening Library” (2021).
